Drawing on PubChem BioAssay, this text covers composite z-score and z-score for 9 compounds.

Active and inactive are the calls of the source.

Assay [1] can be described thus: binders of probe aFSTL3 on microarray, primary screen, stem cell growth factor project, biochemical, small-molecule microarray, fluorescence 635/667 (AID 1064).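 Also: measures binding of the biotinylated anti-FSTL3 antibody to printed compounds.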 As to conditions: higher = more signal.
A short description of assay [2]: binders from COS7 lysate, DM2A8 probe, primary screen, torsin A project, cell lysate, small-molecule microarray, fluorescence 635/667 (AID 1065). Conditions: higher = more signal, COS7 lysate expressing mutant human TOR1A.
The nature of assay [3]: binders of probe aFGF2 on microarray, primary screen, stem cell growth factor project, biochemical, small-molecule microarray, fluorescence 635/667 (AID 1067).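 Also: measures binding of biotinylated aFGF2 protein to printed compounds on slides; z-score merges feature fluorescence and signal-to-noise across triplicate slides.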 As to conditions: higher = more signal.
A short description of assay [4]: binders of probe aFGF10 on microarray, primary screen, stem cell growth factor project, biochemical, small-molecule microarray, fluorescence 635/667 (AID 1071).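 Also: score merges 667 nm spot intensity and signal to noise from triplicate slides.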 Conditions: higher = more signal.
The target in assay [5] is Neurogenic locus notch homolog protein 2 (Homo sapiens) (UniProt Q04721). As to the kind of experiment: Notch2 binders on small-molecule microarrays, primary screen, biochemical, small-molecule microarray, 635 nm fluorescence, stem cell growth factors (AID 1073). As to conditions: Notch2 binding, higher = more signal.
Assay [6] concerns the target Pro-neuregulin-1, membrane-bound isoform (Homo sapiens) (UniProt Q02297). As to the kind of experiment: NRG1 binders on small-molecule microarrays, primary screen, psychiatric disease protein project, biochemical, small-molecule microarray, fluorescence 635/667 (AID 1075).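 Also: score combines 667 nm spot fluorescence with signal to noise.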 As to conditions: NRG1 binding, 635 nm fluorescence, higher = more signal.
For assay [7], the system named is Neuregulin-1 EGF-like domain. As to the kind of experiment: binders of neuregulin-1 EGF-like domain, primary screen, biochemical, small-molecule microarray, 635 nm fluorescence (AID 1081).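 Also: binding of the protein to compounds printed on small-molecule microarray slides.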 Conditions: small-molecule microarray binding, higher = more signal.
Assay [8] in a line: FRG1 promoter luciferase signal modulators, primary screen, FRG1 inhibition for FSHD, cell-based, C2C12 myotubes, firefly/Renilla luciferase, luminescence (AID 1084). Conditions: higher = more signal, called active from +8 up or from −8 down.
The nature of assay [9]: binders of probe aFST on microarray, primary screen, stem cell growth factor project, biochemical, small-molecule microarray, fluorescence 635/667 (AID 1086).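 Also: score merges 667 nm fluorescence with signal-to-noise of each printed compound spot.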 Conditions: higher = more signal.
Assay [10] can be described thus: binders of probe aHhip on microarray, primary screen, stem cell growth factor project, biochemical, small-molecule microarray, fluorescence 635/667 (AID 1087).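 Also: score merges spot fluorescence at 667nm with spot signal to noise ratio.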 Conditions: higher = more signal.
The test system of assay [11] is PRMT1 (protein arginine N-methyltransferase 1). As to the kind of experiment: PRMT1 binders on small-molecule microarrays, primary screen, biochemical, small-molecule microarray, 635 nm fluorescence (AID 1088).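 Also: binding of Prmt1 protein to compounds spotted on small-molecule microarray slides.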 As to conditions: small-molecule microarray binding, higher = more signal.
A short description of assay [12]: yeast growth modulation, basal conditions, primary screen, YJM789 clinical isolate, OD600, 24 h (AID 1089).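 Also: growth of clinical yeast isolate S. cerevisiae YJM 789 seeded 1000 cells per well; test concentration not given here.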 Conditions: S. cerevisiae YJM789 growth, higher = more signal, called active from +8 up or from −8 down.
Assay [13] is described as follows: fission yeast growth modulation, primary screen, strain 972, OD600, 24 h, no modulator (AID 1090).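 Also: basal condition with compound alone and no growth modifier present; test concentration not given here.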 Conditions: S. pombe 972 growth, higher = more signal, called active from +8 up or from −8 down.
The nature of assay [14]: S. cerevisiae growth modulation with rapamycin, primary screen, strain BY4716, OD600, 96 h (AID 1091). Also: test concentration not given here. Conditions: higher = more signal, called active from +8 up or from −8 down.
The target in assay [15] is Torsin-1A-interacting protein 2 (Homo sapiens) (UniProt Q8NFQ8). As to the kind of experiment: LULL1 binders on small-molecule microarray, primary screen, cell lysate, human LULL1 lysate, 635/667 nm fluorescence (AID 1092).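 Also: probe is lysate of COS7 cells overexpressing human LULL1; score merges per-feature 667 nm fluorescence with signal-to-noise.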 Conditions: hLULL1 lysate binding, 635 nm fluorescence, higher = more signal.
The nature of assay [16]: E. coli growth modulation, two-sided OD650, primary screen, E. coli filamentation project, strain DRC41, 24 h (AID 1093).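 Also: MC1000 strain lacking acrAB efflux and sulA so SOS filamentation is blocked; test concentration not given here.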 Conditions: OD650, 24 h, higher = more signal, called active from +8 up or from −8 down.
Assay [17] in a line: small-molecule microarray binders of probe aLefty2, primary screen, biochemical, biotinylated probe, 635/667 nm fluorescence (AID 1094).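 Also: score merges spot fluorescence near 667 nm with spot signal-to-noise ratio.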 Conditions: higher = more signal.
Assay [18] has as its system Noggin (protein binding on small-molecule microarray). Description: Noggin binders on small-molecule microarray, primary screen, biochemical, 635/667 nm fluorescence (AID 1095).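 Also: score merges 667 nm feature fluorescence with signal to noise over triplicate slides.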 As to conditions: 635 nm fluorescence, higher = more signal.
Assay [19] concerns the target Neurogenic locus notch homolog protein 3 (Homo sapiens) (UniProt Q9UM47). As to the kind of experiment: NOTCH3 binders on small-molecule microarray, primary screen, biochemical, 635/667 nm fluorescence (AID 1096). Conditions: NOTCH3 binding, 635 nm fluorescence, higher = more signal.
Assay [20] in a line: small-molecule microarray binders of probe aEGFR, primary screen, biochemical, biotinylated probe, 635/667 nm fluorescence (AID 1097).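 Also: probe is a biotinylated anti-EGFR antibody binding compounds printed on slides; score combines fluorescence near 667 nm and signal to noise of each spot.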 Conditions: higher = more signal.

Sequence of Torsin-1A-interacting protein 2 (Homo sapiens) (Q8NFQ8 whole entry, looked up): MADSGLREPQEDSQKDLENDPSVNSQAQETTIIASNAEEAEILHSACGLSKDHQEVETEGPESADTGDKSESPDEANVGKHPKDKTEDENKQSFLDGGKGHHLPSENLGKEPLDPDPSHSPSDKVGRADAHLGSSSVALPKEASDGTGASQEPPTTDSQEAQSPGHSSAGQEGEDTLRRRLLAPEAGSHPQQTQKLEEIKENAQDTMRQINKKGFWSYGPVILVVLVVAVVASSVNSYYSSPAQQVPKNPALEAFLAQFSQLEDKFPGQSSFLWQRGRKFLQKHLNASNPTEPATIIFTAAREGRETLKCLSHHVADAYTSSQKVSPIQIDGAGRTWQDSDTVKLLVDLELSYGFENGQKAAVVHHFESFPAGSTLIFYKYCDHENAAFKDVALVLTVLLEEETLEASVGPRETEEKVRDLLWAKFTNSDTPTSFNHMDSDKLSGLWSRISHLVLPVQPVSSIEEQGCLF
Sequence of Pro-neuregulin-1, membrane-bound isoform (Homo sapiens) (Q02297 whole entry, looked up, the tested form may be a part, canonical isoform): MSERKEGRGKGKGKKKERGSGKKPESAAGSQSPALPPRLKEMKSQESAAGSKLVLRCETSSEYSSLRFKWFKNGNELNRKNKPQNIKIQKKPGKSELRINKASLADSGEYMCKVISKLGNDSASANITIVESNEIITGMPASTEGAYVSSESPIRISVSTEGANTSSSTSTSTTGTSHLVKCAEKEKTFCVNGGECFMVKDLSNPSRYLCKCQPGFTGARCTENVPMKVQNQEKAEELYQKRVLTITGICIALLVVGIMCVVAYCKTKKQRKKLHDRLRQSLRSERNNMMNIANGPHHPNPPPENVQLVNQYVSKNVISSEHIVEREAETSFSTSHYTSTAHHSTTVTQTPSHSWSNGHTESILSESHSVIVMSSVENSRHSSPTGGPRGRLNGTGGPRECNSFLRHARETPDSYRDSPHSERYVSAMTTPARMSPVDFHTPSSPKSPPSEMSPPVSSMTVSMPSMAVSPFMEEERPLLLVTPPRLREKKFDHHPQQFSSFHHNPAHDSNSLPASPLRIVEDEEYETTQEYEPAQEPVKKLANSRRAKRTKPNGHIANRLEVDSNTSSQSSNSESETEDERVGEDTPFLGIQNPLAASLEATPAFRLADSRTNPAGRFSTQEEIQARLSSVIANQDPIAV
Sequence of Neurogenic locus notch homolog protein 2 (Homo sapiens) (Q04721 whole entry, looked up, canonical isoform): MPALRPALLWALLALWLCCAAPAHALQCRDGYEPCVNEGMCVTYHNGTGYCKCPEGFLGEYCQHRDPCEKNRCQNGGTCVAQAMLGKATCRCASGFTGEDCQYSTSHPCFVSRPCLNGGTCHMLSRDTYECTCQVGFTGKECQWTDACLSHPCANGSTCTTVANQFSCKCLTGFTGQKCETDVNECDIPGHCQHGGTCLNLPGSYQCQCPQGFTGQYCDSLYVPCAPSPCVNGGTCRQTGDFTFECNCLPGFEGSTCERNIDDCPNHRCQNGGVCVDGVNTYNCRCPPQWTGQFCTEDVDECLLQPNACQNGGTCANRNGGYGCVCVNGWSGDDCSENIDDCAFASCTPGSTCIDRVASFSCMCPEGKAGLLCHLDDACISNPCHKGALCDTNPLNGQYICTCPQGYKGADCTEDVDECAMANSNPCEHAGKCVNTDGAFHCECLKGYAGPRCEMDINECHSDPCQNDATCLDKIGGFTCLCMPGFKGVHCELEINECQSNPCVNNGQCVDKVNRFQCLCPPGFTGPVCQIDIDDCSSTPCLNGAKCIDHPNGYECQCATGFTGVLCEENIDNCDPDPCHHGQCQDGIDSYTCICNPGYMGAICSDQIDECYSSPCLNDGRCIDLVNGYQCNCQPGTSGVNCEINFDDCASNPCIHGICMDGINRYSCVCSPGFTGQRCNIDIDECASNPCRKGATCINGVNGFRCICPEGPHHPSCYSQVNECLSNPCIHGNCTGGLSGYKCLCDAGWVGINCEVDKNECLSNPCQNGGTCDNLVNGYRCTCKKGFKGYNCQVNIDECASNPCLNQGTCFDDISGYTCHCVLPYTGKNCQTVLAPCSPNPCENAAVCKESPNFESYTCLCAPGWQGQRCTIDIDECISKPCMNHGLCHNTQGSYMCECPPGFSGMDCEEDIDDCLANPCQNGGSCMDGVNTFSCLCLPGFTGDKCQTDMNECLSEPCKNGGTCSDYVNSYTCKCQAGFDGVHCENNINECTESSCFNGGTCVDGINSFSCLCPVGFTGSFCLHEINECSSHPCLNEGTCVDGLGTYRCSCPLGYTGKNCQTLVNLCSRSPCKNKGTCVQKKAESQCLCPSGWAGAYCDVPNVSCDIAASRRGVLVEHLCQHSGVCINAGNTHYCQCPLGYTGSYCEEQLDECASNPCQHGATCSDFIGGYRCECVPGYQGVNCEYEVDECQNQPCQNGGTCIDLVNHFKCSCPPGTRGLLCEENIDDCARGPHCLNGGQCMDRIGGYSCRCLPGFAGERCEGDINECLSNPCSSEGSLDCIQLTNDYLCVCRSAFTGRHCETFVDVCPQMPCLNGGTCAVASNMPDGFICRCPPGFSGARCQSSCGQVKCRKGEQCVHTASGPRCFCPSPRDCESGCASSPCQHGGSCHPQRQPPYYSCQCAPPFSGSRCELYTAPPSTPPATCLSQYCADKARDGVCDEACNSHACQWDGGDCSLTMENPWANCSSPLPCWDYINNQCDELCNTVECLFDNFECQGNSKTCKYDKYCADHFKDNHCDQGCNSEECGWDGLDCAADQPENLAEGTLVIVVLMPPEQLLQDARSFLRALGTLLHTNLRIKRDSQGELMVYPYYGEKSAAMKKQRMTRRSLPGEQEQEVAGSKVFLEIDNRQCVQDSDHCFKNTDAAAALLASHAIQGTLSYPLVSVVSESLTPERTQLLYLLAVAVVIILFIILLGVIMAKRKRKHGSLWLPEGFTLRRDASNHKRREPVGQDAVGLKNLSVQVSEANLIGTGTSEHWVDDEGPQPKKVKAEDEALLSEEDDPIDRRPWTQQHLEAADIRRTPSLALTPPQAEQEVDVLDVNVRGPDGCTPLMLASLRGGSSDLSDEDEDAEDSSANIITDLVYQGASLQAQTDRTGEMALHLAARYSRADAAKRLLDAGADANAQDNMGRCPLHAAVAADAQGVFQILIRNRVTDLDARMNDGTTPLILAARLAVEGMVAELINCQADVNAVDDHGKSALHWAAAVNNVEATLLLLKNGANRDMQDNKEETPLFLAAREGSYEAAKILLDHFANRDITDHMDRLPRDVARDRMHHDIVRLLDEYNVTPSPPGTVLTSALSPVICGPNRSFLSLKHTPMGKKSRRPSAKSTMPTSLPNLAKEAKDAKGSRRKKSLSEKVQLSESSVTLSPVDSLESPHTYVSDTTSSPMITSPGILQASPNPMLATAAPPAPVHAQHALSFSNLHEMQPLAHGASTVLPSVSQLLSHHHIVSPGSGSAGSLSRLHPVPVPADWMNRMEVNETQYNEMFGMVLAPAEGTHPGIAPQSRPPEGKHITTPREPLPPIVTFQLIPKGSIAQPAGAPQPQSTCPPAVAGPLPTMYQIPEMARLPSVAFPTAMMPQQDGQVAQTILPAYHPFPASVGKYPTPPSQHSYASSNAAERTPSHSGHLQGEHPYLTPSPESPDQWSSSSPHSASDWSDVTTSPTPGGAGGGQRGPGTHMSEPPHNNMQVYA

As for `COCCOC(=O)N1C(=O)[C@@]2(c3ccccc31)[C@H](C(=O)N1CCc3cc(OC)c(OC)cc3C1)[C@H]1C(=O)O[C@H](c3ccccc3)[C@H](c3ccccc3)N1[C@@H]2c1ccc(OCCO)cc1`, the composite z-score in assay [1] is 0.249; in assay [2], 0.977; in [3] it was -0.279; in assay [4], 0.509; in assay [5], 0.832; in assay [6], 0.0602. Also, the composite z-score in [7] was 1.21; in assay [9] it was 0.412; in [10], -0.0085; in assay [11], 1.51; in [15] it was 2.27; in assay [17], 0.103. The values for the composite z-score in assay [18], in assay [19] and in assay [20] were 0.94, 0.995 and -0.0309, respectively. In addition, the z-score is -1.98 (inactive) in assay [8]; 2.26 (inactive) in [12]; 0.476 (inactive) in assay [13]; 4.47 (inactive) in [14]; 1.68 (inactive) in assay [16].
Turning to `O=C1C[C@@](C(=O)NCCN2CCOCC2)(c2ccc([N+](=O)[O-])cc2)[C@@H](c2ccc(CO)cc2)N1CC12CC3CC(CC(C3)C1)C2`, the composite z-score was -0.243 in assay [1]; 0.667 in [2]; -0.0692 in assay [3]; 0.573 in [4]; 1.51 in [5]; 1.58 in assay [6]. The composite z-score was 1.39 in assay [7]; 0.669 in assay [9]; 0.155 in assay [10]; 1.53 in assay [11]; 3.31 in assay [15]; 0.0211 in assay [17]. For the same compound, the results for the composite z-score in assay [18], in [19] and in assay [20] were 1.4, 1.09 and 0.0778, respectively. Also, the z-score in [8] was -2.76 (inactive); in assay [12], -1.41 (inactive); in assay [13], -17.2 (active); in assay [14], -1.37 (inactive); in [16] it was -2.26 (inactive).
On to `O=C1C2C=CC(C(O)Cc3ccccc3)N(n3cnnc3)C2C(=O)N1Cc1ccccc1` (stereo not given), for which the composite z-score in assay [1] is 0.442; in assay [2], -0.0532; in [3], 0.038; in assay [4], 0.426; in [5], 1.43; in assay [6], 0.489. Also, the composite z-score in assay [7] was 0.984; in [9], 0.307; in assay [10], -0.186; in assay [11], 0.411; in assay [15] it was 2.93; in [17] it was 0.0906. The composite z-score was -0.785 in assay [18], 0.153 in [19] and -0.0592 in assay [20]. Besides, the z-score in [8] was 0.793 (inactive); in [12], -0.112 (inactive); in [13], 0.116 (inactive); in assay [14], 0.343 (inactive); in assay [16], -1.25 (inactive).
As for `[N-]=[N+]=NCc1ccccc1C[C@]1(C(N)=O)COC(c2ccc(OCCCO)cc2)=N1`, the composite z-score in assay [1] is 0.293; in assay [2] it was 2.02; in [3] it was -0.0805; in assay [4], -0.101; in assay [5], 0.63; in assay [6], 1.59. For the same compound, the composite z-score in [7] is 1.03; in assay [9] it was 0.847; in assay [10], 0.154; in assay [11], 0.945; in [15], 3.1; in assay [17], 0.0567. Besides, the composite z-score in assay [18] is -0.572; in [19], 0.31; in assay [20] it was 0.0641. Also, the z-score is -1.41 (inactive) in [8]; -4.72 (inactive) in assay [12]; -1.09 (inactive) in assay [13]; -1.19 (inactive) in assay [14]; 1.95 (inactive) in assay [16].
For the compound `CCOC(=O)C1=C[C@@H](C(C)(C)C)N(S(=O)(=O)c2ccc(C)cc2)[C@H]1c1ccc(F)cc1`, the composite z-score is -0.272 in assay [1]; 0.59 in [2]; 0.0434 in [3]; 0.619 in [4]; 1.59 in [5]; -0.11 in assay [6]. The composite z-score in assay [7] is 0.69; in assay [9] it was 1.05; in assay [10] it was -0.0324; in [11], 1.5; in assay [15] it was 3.07; in assay [17], -0.0341. In addition, the composite z-score in assay [18] was 0.989; in assay [19], 1.07; in assay [20] it was -0.0004. Moreover, the z-score was -0.705 (inactive) in assay [8]; 0.518 (inactive) in assay [12]; 1.95 (inactive) in assay [13]; 1.92 (inactive) in [14]; -1.02 (inactive) in assay [16].
As to `COc1ccc(C#Cc2ccc3c(c2)[C@]2(C(=O)N3)[C@H](C(=O)NC[C@H](O)c3ccccc3)[C@H]3C(=O)O[C@H](c4ccccc4)[C@H](c4ccccc4)N3[C@@H]2c2ccc(O)cc2)cc1`, the composite z-score in [1] is -0.384; in assay [2], 0.736; in assay [3] it was -0.0824; in [4], 0.857; in assay [5], 1.2; in assay [6], 1.52. The composite z-score was 1.34 in assay [7]; 0.243 in assay [9]; -0.201 in assay [10]; 1.55 in assay [11]; 2.98 in assay [15]; 0.0078 in assay [17]. In addition, the composite z-score in assay [18] was 0.904; in [19], 0.729; in assay [20], 0.0996. Further, the z-score was 0.254 (inactive) in assay [8]; 2.26 (inactive) in assay [12]; 0.984 (inactive) in assay [13]; 2.2 (inactive) in assay [14]; -0.0198 (inactive) in assay [16].
Take `Cc1ccc(S[C@]2(C(=O)NCCCN(C)C)CC(=O)N(Cc3cc(C(F)(F)F)cc(C(F)(F)F)c3)[C@@H]2c2ccc(CO)cc2)cc1`: the composite z-score in assay [1] is -0.16; in assay [2], -0.594; in [3], -0.159; in assay [4] it was -0.145; in [5], -1.28; in assay [6], 0.494. Further, the composite z-score in assay [7] is -0.624; in assay [9] it was -0.482; in assay [10], -0.0645; in assay [11] it was 0.383; in assay [15], 0.923; in assay [17], -0.0478. Besides, the composite z-score was -0.768 in assay [18], -1.5 in assay [19] and -0.113 in assay [20]. The z-score in assay [8] is 0.318 (inactive); in assay [12], -1.15 (inactive); in [13], -0.79 (inactive); in assay [14], -0.497 (inactive); in [16] it was -0.356 (inactive).
Regarding `C[N+](C)(C)CCCCNC(=O)[C@@H]1C[C@@H]2C(=O)N[C@@H](Cc3ccccc3)C(=O)N2[C@@H]1c1cccc(OCCO)c1`, the composite z-score in assay [1] is 0.241; in assay [2], -0.108; in assay [3] it was -0.147; in assay [4] it was 0.394; in assay [5], -0.39; in [6], 1.01. The composite z-score was 1.14 in assay [7]; -0.253 in assay [9]; -0.195 in assay [10]; 0.402 in assay [11]; 1.42 in assay [15]; -0.0333 in assay [17]. Besides, the figures for the composite z-score in assay [18], in assay [19] and in assay [20] were 0.692, -0.0417 and -0.169, respectively. The z-score in assay [8] is 1.51 (inactive); in assay [12] it was 0.534 (inactive); in assay [13], -0.642 (inactive); in [14], -1.14 (inactive); in assay [16], 1.07 (inactive).
Consider `CCC(CC)C(O)C1C=CC2C(=O)NC(=O)C2N1Nc1ccc(Cl)cc1Cl` (stereo not given), for which the composite z-score in [1] turned out to be 0.494; in assay [2] it was 0.318; in assay [3], 0.133; in assay [4], 0.309; in assay [5] it was 1.42; in assay [6], 0.971. In addition, the composite z-score in assay [7] is 1.08; in assay [9], 0.812; in assay [10], 0.0749; in assay [11], 1.4; in [15], 3.13; in [17], -0.0306. For the same compound, the composite z-score in assay [18] was -0.284; in assay [19] it was 1.01; in assay [20], -0.0352. The z-score was -1.71 (inactive) in [8]; 0.446 (inactive) in assay [12]; -5.81 (inactive) in assay [13]; 1.34 (inactive) in [14]; -1.57 (inactive) in assay [16].
